Measured values reported in article PMC13494018.
Unmarked numbers belong to inactive results. How the calls were made is not given here.

B1: design_611_394c5ea9-a0d3-47c4-9d48-89ba6a28fdd0_1787_dldesign_0_cycle1_af2pred (protein)
chain: AAAAIAAATTGMNIAKKNANTLLAQAEATGNAGLADAAKVAADIVKANAKAAAKLADADTGAALVKDAEDFAKATNAKIAAVKAKA
B2: design_611_394c5ea9-a0d3-47c4-9d48-89ba6a28fdd0_2254_dldesign_0_cycle1_af2pred (protein)
chain: GKEEAQKLVEEAREAAKKAKEYTAKALAEDLEAEGAKSWAALNEALAKASQAAQLDPELGSAAIAEVVETAKEIKEKLDAAKAA
B3: design_611_394c5ea9-a0d3-47c4-9d48-89ba6a28fdd0_2213_dldesign_0_cycle1_af2pred (protein)
chain: GQELLAQAQKELKEGKALMKEGKYKEALAKFTQAANLAAKAAAAYADQPIAKQANAVLAEAVENMAKAQALID
B4: design_611_394c5ea9-a0d3-47c4-9d48-89ba6a28fdd0_1682_dldesign_0_cycle1_af2pred (protein)
chain: SAALEELREKGKAEANALISASMKAAAAGLAGDAATAAAAAATIEANAKEAKEKAKEYPEAKEYYEKAAKVNTQLAEGAKLL
B5: design_611_394c5ea9-a0d3-47c4-9d48-89ba6a28fdd0_2334_dldesign_0_cycle1_af2pred (protein)
chain: MTPAEAQLQAGEVFLRAAEQALKAGNYESAIKLAELAIEAAKQAKKLAKAAGDEATAKKAEEVEKKAKEVLKKAKE
B6: design_611_394c5ea9-a0d3-47c4-9d48-89ba6a28fdd0_2077_dldesign_0_cycle1_af2pred (protein)
chain: ASEELLKEAVTLNMRLAVEFPEVAKYARAAAHYLMAGDAEKAVESAEKMLEEAKKAGPEAAALAEKALKATKAAAADQAAER
B7: design_612_bdadb936-3f14-48ad-830f-718e38d81c30_1410_dldesign_0_cycle1_af2pred (protein)
chain: MEEIRALAEEALATAEAELATMRAAQEAGDVGTAVDALRVLFRTANEAIRRLRELGGPEEYIERLEAARREAQAILAATARRAIAQA
B8: design_612_bdadb936-3f14-48ad-830f-718e38d81c30_1687_dldesign_0_cycle1_af2pred (protein)
chain: MELVKRAREILERAERAETVEELRRVLAEAARLAGEAARAAIADPATAAAANEALAIALEAMRVATERARAAR
B9: design_612_bdadb936-3f14-48ad-830f-718e38d81c30_1181_dldesign_0_cycle1_af2pred (protein)
chain: MMEEIKKLTEKGEELLKKGKELAKEGTAEAANKALAYYVEAAEYYEKALRLAKEAGAEEEFIKELEKKLQEAFANANAAAKAAIALTA
B10: design_611_394c5ea9-a0d3-47c4-9d48-89ba6a28fdd0_1995_dldesign_0_cycle1_af2pred (protein)
chain: AELAKQIAKKVMETAIKIAEEETPEAGIEAGKRAAMTAVALGDLETAEETIERVVEIARKKDPEAAERAREELEAAYARALAAVAAS
B11: design_611_394c5ea9-a0d3-47c4-9d48-89ba6a28fdd0_2091_dldesign_0_cycle1_af2pred (protein)
chain: RAALEEALAKARELAEKVGEEDPEVAKEVLELIDKAAATSPATGLYYLLQALELMSRYAKESGSEVAREAAEALRAAVAIWSRLAIA
B12: design_612_bdadb936-3f14-48ad-830f-718e38d81c30_608_dldesign_0_cycle1_af2pred (protein)
chain: AALVAQAAADLEAIGARYPALKPAADRALTLTPGLRLLAANTARNALPGSEEEIVEALRRMVEALEAEQARLDAA
B13: design_612_bdadb936-3f14-48ad-830f-718e38d81c30_1240_dldesign_0_cycle1_af2pred (protein)
chain: GEEEERDERARELVEKGREEAEKYIAAGKVGEAAGVVVEKAAEAHRVAVSPEVKAEINRELAAQIRRIMEAIA
B14: design_612_bdadb936-3f14-48ad-830f-718e38d81c30_557_dldesign_0_cycle1_af2pred (protein)
chain: MDQAVADRTAEALAKHAKRLLEEGLKLAKEGDLEEAKKKVEAAKQVAEVLKNLGSPKAAELGEKMLEEAKKALEEIKKR
B15: design_611_394c5ea9-a0d3-47c4-9d48-89ba6a28fdd0_2429_dldesign_0_cycle1_af2pred (protein)
chain: GPERAELLRNAARQAEEAIRKGDESPDGVLYYTAAALIVANAIGDPELRAKAQAAAALSPEEARKVAEELRELALERARELA
B16: design_611_394c5ea9-a0d3-47c4-9d48-89ba6a28fdd0_2003_dldesign_0_cycle1_af2pred (protein)
chain: GELKEQTAQLLETAIQAAKLSAKQAQAAIKAATIAGSQSPETKEISEEYGKKAIEAAKKSAEEAQKVIKEWLKLVKE
B17: design_611_394c5ea9-a0d3-47c4-9d48-89ba6a28fdd0_1623_dldesign_0_cycle1_af2pred (protein)
chain: SAEVLAAAEKLVEIGELARKAAEAFPELAEKAAEAANLAALGLAKLASGATAAEGKKAMEKAEELAKELKKAL
B18: design_612_bdadb936-3f14-48ad-830f-718e38d81c30_262_dldesign_0_cycle1_af2pred (protein)
chain: AKERVKELAKEIEKLAKEAPPEVAKHLKKAAEALKKGVEEGPGAMAEAVVTLAEAAAEAYKLDPEVGERLRRIAAEVARLAIEYQA
B19: design_611_394c5ea9-a0d3-47c4-9d48-89ba6a28fdd0_1764_dldesign_0_cycle1_af2pred (protein)
chain: MLAEEARKYAEKGAEGEDSEEWFAKAAELYAQALLTSEEEARATFEALREVAERYPEKAEKVYAAISRGVQLAAQQAL
B20: design_612_bdadb936-3f14-48ad-830f-718e38d81c30_773_dldesign_0_cycle1_af2pred (protein)
chain: SAAAEAQQRLNELLGRLTAATEAGAAVDPALASALAGKAFTELSKAHQYLLAGDVDAAQAELDKAEKLVKELEAAAAAAAAAAA
B21: design_612_bdadb936-3f14-48ad-830f-718e38d81c30_247_dldesign_0_cycle1_af2pred (protein)
chain: GALGRSVARDTARAFLADPEKGKEMADIAAGVGATDAAAGRAALEELLRLAKEHPEVAEQLEAAAKKVAAAIKQAEAAAA
B22: design_612_bdadb936-3f14-48ad-830f-718e38d81c30_331_dldesign_0_cycle1_af2pred (protein)
chain: GKKAQAIALIDEATALLIAAQAADAETGAKLTAEAVKLLSEAIELAAELNGRAAGLIGRLLALGAAGTISPERLKELAAAAKAEIEAA
B23: design_612_bdadb936-3f14-48ad-830f-718e38d81c30_271_dldesign_0_cycle1_af2pred (protein)
chain: AARAEALAAEGEALIEQALSDATLSEEERKALLNQAAHKFVAAAGALVADRGPAAQAEITALLSKAVEAKALAEA
B24: design_612_bdadb936-3f14-48ad-830f-718e38d81c30_1230_dldesign_0_cycle1_af2pred (protein)
chain: AAAAAVATAAADAMYKQAKKQAEEAFKAAKENPEEGKKLAESALKNFELAATLYAQAGDEAKAKAVLEEGKEKYEEIMKKIKEAE
B25: design_612_bdadb936-3f14-48ad-830f-718e38d81c30_973_dldesign_0_cycle1_af2pred (protein)
chain: GAATALAILKANLAAQVKAAAAGVGAKAAAETAKVLADSAAGIAKADPAVAAEAEKLAAEAKAASKEFAAKAEAAAAA
B26: design_611_394c5ea9-a0d3-47c4-9d48-89ba6a28fdd0_1679_dldesign_0_cycle1_af2pred (protein)
chain: GEELEKAKEEAEKLTDLAKALAAQGTPLGKAAANAMSDSAVKIVLDTAKKLGKEEEGKKYADEIKAATAAALAA
B27: design_611_394c5ea9-a0d3-47c4-9d48-89ba6a28fdd0_1683_dldesign_0_cycle1_af2pred (protein)
chain: DEAEELVRLVEEARALAIDPATRGQGVTLFLLVGIRSGPAVRAAAVEAARAAREAAALPPEERARRLEELAARVIAAIRAEA
B28: design_611_394c5ea9-a0d3-47c4-9d48-89ba6a28fdd0_2343_dldesign_0_cycle1_af2pred (protein)
chain: AQALADQQLIATVKAALKNAEELYKKDKKAGAKAFAAAAEVAKLAIEGSSAAAKPELKALEKKAKENEKKAKEDA
B29: design_611_394c5ea9-a0d3-47c4-9d48-89ba6a28fdd0_2413_dldesign_0_cycle1_af2pred (protein)
chain: TAEQVEKLKERAIERLKKAAELDKEAAEELLKLYEEMKKVSENLGEAALLAAKAAAIAKNPEARALASQALADLSQAAILAAA
B30: design_612_bdadb936-3f14-48ad-830f-718e38d81c30_642_dldesign_0_cycle1_af2pred (protein)
chain: MREEARALLERAREALARARALAEAGGDGGEAVSLMVEALEAASRALRLARELGDEELAEEAERLLAEIRRATAAITQAVIDRA
B31: design_612_bdadb936-3f14-48ad-830f-718e38d81c30_1324_dldesign_0_cycle1_af2pred (protein)
chain: AFAAAIAALTAAAAATTPALATQLNAVKTAVTNTAKNAQAAPPEVKAATAAKWAEIAQGAVDAALAAAAA
B32: design_612_bdadb936-3f14-48ad-830f-718e38d81c30_501_dldesign_0_cycle1_af2pred (protein)
chain: DLLAKQKELSEKYERVAEIGEEARKLVGEEAAELSLKALTYYTKAMAAYAAGEATAAEAEKYEKKGEEYEKKLKELKEKELKK
B33: design_612_bdadb936-3f14-48ad-830f-718e38d81c30_198_dldesign_0_cycle1_af2pred (protein)
chain: DAAVAQGQKLRDAALAALAAATTLAQFNAAAQQGLAALAQITALIVAHPEAGPQLQKLAAEVLAAIEAARARALAA
B34: design_612_bdadb936-3f14-48ad-830f-718e38d81c30_35_dldesign_0_cycle1_af2pred (protein)
chain: SEAEKEAAKAEVRALGAQALDVALRAAARQGAPVAELAAVVQQISQLVDQGIALVEKGDLEAGLALAQQALQLAQQFAA
B35: design_612_bdadb936-3f14-48ad-830f-718e38d81c30_715_dldesign_0_cycle1_af2pred (protein)
chain: IEQLAALARASYRAVRVAAENLAAGRLTPEQLKAAAQLAEGTEKLAKETAAAYNADPATKEKAAEFEELARFAKEVRDAARAAL
B36: design_612_bdadb936-3f14-48ad-830f-718e38d81c30_1207_dldesign_0_cycle1_af2pred (protein)
chain: GAELLAKKAQELYKKAEELAKKAPESVEAAKKAQEYAQQSIATVAELFEKFPEAPQELKASLARIAAQAAKYYLDAQKLIKAA
B37: design_612_bdadb936-3f14-48ad-830f-718e38d81c30_88_dldesign_0_cycle1_af2pred (protein)
chain: AAAAAAGEAALARLETEGAAAAAAAAADPAAAGEEIERVLALQAEVARAHPSVAAEAAAIARRYNAAIARAVVAA
B38: design_612_bdadb936-3f14-48ad-830f-718e38d81c30_380_dldesign_0_cycle1_af2pred (protein)
chain: SQALQTQMLIANARNLAKNAEELLKKGDVEKAEKAVEALEKLAKIAGEASPEAGKEAGKLAEEARKKVEEFKK

target: CD276, Q5ZPR3
Sequence (Q5ZPR3 whole entry): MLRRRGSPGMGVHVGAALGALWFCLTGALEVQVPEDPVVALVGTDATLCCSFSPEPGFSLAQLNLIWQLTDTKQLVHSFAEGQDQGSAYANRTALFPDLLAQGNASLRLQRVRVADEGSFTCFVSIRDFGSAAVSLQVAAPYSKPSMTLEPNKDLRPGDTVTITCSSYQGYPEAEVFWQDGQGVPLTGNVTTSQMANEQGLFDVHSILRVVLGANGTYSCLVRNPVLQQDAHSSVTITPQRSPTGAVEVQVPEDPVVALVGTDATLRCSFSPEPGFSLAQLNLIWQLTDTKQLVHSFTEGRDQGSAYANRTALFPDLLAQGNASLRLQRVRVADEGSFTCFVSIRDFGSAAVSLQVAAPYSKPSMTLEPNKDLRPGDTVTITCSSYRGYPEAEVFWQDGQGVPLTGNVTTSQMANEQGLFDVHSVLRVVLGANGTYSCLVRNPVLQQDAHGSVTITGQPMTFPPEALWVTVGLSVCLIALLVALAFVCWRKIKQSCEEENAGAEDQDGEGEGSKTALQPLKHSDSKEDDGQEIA

Binder | binding in a display sort
B1 | not found
B2 | not found
B3 | not found
B4 | not found
B5 | not found
B6 | not found
B7 | binds (active)
B8 | not found
B9 | not found
B10 | not found
B11 | not found
B12 | not found
B13 | not found
B14 | not found
B15 | not found
B16 | not found
B17 | not found
B18 | not found
B19 | not found

Binder | binding in a display sort
B20 | not found
B21 | not found
B22 | not found
B23 | not found
B24 | not found
B25 | not found
B26 | not found
B27 | not found
B28 | not found
B29 | not found
B30 | not found
B31 | not found
B32 | not found
B33 | not found
B34 | not found
B35 | not found
B36 | not found
B37 | not found
B38 | not found
